The list is not random: actives were taken first. Their share in the collection is about 21%.
DT40 TDP1 no CPT = qHTS for Inhibitors of human tyrosyl-DNA phosphodiesterase 1 (TDP1): qHTS in cells in absence of CPT. 420,000 compounds, 15% hits. AID 686978, 2013. Potency, µM (titrated, usually from 46.2 µM), usual class: inhibitors. DT40 Tdp1-/- hTDP1 cells, no CPT, ATP luminescence, 48 h; also: nearly all actives have a fitted effect of over 55% in size
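Stably hTDP1-transfected Tdp1-null chicken DT40 cells were treated with library compounds minus camptothecin and grown for at least 48 hr at 37 °C, after which cellular ATP was quantified by luminescence.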
VP16 counter = counter-screen for ROR gamma inhibitors: Gal4-VP16 reporter | Potency, µM (series often up to 53.6 µM), actives largely listed as inhibitors | Drosophila S2 Gal4-VP16 UAS-luciferase, luminescence, 20 h | 310,000 compounds, 3.5% hits;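 also: Gal4-VP16 expression switched on by copper sulfate through the metallothionein promoter; nearly all actives have a fitted effect of over 50% in size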
TDP1 cell CPT = DT40-hTDP1 cell growth loss with CPT. AID 686979. Potency, µM (titrated, usually from 46.2 µM), usual class: inhibitors. 420,000 compounds, 12% hits. chicken DT40 Tdp1-/-;hTDP1 cells + 20 nM CPT, ATP luminescence, 48 h; also: nearly all actives have a fitted effect of over 55% in size
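Chicken DT40 Tdp1-/- cells stably complemented with human TDP1 were seeded at 400 cells/well in medium containing 20 nM camptothecin, exposed to pin-transferred compounds, and grown at 37 °C for at least 48 hr. Viability was read as ATP luminescence.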
IL1B secr inh = inhibitors of inflammasome signaling (IL-1 beta secretion); activity change, % at 57.5 µM; 360,000 compounds, 4.7% hits; THP-1 LPS/ATP IL-1B secretion, AlphaLISA, 16 h; stronger effect = lower value; in the data active = activity change below about -50%; inconclusive = mostly about -30% to -49%
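Secreted IL-1B measured by AlphaLISA bead assay after 16 h compound exposure of THP-1 cells; compounds (final up to 57.5 uM) added 1 h before LPS (250 ng/mL) and ATP (1.25 mM) stimulation; lower signal means less secretion.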
ELG1 repair inh = inhibitors of ELG1-dependent DNA repair in HEK293T cells; HEK293T ELG1-luciferase reporter, luminescence, 16 h; DNA damage induced by 5-fluorouridine; AID 504467; Potency, µM (top dose mostly 46.1 µM), hits mostly inhibitors; 330,000 compounds, 2.3% hits; also: nearly all actives have a fitted effect of over 55% in size
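Quantitative HTS, concentration-response format. 2,000 cells/well co-treated with 5-fluorouridine and compound, 16 hr in 5% CO2 at 37 °C; ONE-Glo luminescence read after 30 min.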
RORg inh = inhibitors of mouse ROR gamma transcriptional activity. 310,000 compounds, 5.4% hits. Drosophila S2 Gal4-RORgamma UAS-luciferase reporter, 20 h. AID 2551. Potency, µM (titrated, usually from 53.6 µM), actives largely listed as inhibitors; also: nearly all actives have a fitted effect of over 60% in size
Target sequence (P51450 whole entry, looked up, the tested form may be a part): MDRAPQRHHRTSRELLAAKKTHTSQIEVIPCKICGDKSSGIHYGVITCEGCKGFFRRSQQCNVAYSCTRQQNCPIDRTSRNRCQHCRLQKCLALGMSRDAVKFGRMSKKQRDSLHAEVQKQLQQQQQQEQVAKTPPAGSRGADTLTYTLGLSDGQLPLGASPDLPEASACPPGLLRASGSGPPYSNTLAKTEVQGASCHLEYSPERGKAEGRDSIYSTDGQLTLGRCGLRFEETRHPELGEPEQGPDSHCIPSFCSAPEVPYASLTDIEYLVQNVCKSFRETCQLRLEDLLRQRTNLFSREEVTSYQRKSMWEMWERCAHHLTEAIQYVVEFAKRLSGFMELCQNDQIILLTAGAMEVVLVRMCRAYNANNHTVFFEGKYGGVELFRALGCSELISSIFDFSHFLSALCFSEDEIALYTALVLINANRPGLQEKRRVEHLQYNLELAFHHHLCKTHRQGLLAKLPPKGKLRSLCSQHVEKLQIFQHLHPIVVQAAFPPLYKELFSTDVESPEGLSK
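Using a luciferase readout, inhibitors were identified by reduced reporter activity in Drosophila cells coexpressing a copper-inducible Gal4–ROR gamma fusion and UAS-driven Photinus luciferase, incubated 20 hr after 700 uM copper sulfate.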
Large screens that a line does not name were inactive. Unless noted, calls follow the shape of the dose curve; as a rule, active = well fitted curve in the direction sought with a large enough effect; inconclusive = small, poorly fitted or top-dose-only effect, or another doubt; inactive = no such curve, though single readings can be large; an effect the other way counts as inactive or inconclusive.

O=C(Nc1ccccc1)C1=C[C@H](c2coc3ccccc3c2=O)C[C@H](OCc2ccc(CO)cc2)O1	DT40 TDP1 no CPT inconclusive, TDP1 cell CPT inconclusive, IL1B secr inh inconclusive, ELG1 repair inh inconclusive
CC(=O)N/C(=C\c1ccc(C)o1)C(=O)NCc1ccccc1	none
CCc1cc(C(c2cccc(OC)c2)N2CCOCC2)c(NC(=O)c2ccccc2)s1 (stereo unspecified)	DT40 TDP1 no CPT 15µM, TDP1 cell CPT inconclusive, IL1B secr inh inconclusive
CCOC(=O)c1ccc(NC(=O)CSc2nc3c(c(=O)n2-c2ccccc2OC)SCC3)cc1	DT40 TDP1 no CPT 12µM, TDP1 cell CPT inconclusive
CCc1sc(C(C2C(=O)CC(C)(C)CC2=O)C2C(=O)CC(C)(C)CC2=O)cc1[N+](=O)[O-]	DT40 TDP1 no CPT 5.17µM, VP16 counter inconclusive, TDP1 cell CPT 4.11µM, IL1B secr inh -247.5, ELG1 repair inh inconclusive
Cc1ccc(NC2=CC(=O)CC(c3ccccc3)C2)cc1 (stereo unspecified)	DT40 TDP1 no CPT 3.7µM, TDP1 cell CPT 2.9µM, ELG1 repair inh inconclusive
COc1ccccc1CNC(=O)OCc1nccnc1C(=O)Nc1ccc(Br)cn1	DT40 TDP1 no CPT inconclusive, TDP1 cell CPT inconclusive, ELG1 repair inh inconclusive
COc1ccc(-c2cc(NC=O)c3ncc(-c4cccc(C(F)(F)F)c4)n3c2)c(OC)c1	DT40 TDP1 no CPT 14.6µM, TDP1 cell CPT 18.4µM (no result: VP16 counter, ELG1 repair inh, RORg inh)
COc1ccccc1N1CSC2=C(C#N)C(c3ccc(SC)cc3)CC(=O)N2C1 (stereo unspecified)	DT40 TDP1 no CPT 23µM, TDP1 cell CPT inconclusive
CCCCCC(=O)Nc1cccc(C2=NOC3(C2)C[C@@H](C(N)=O)N(C(=O)Cc2ccc([N+](=O)[O-])cc2)C3)c1 (stereo partly specified)	DT40 TDP1 no CPT inconclusive, TDP1 cell CPT inconclusive, ELG1 repair inh 13µM
NS(=O)(=O)c1cccc(NC(=O)CSc2nnc(C3CC3)n2-c2ccccc2)c1	DT40 TDP1 no CPT inconclusive (no result: VP16 counter, RORg inh)
C#CCOc1ccc(CNC[C@H]2O[C@@H](n3cnc4c(N)ncnc43)[C@H](O)[C@@H]2O)cc1	DT40 TDP1 no CPT inconclusive, TDP1 cell CPT inconclusive (no result: VP16 counter, RORg inh)
CCC(=O)Nc1ccc(C(=O)CSc2nnc(-c3ccc(NS(=O)(=O)CC)cc3)o2)cc1OC	DT40 TDP1 no CPT 1.2µM, TDP1 cell CPT 1.6µM
CCCS(=O)(=O)NC(=O)C1(C)CCN(C(=O)c2ccc(F)c(C)c2)C1 (stereo unspecified)	none (no result: VP16 counter, ELG1 repair inh, RORg inh)
NC(=O)C1CCN(C(=O)c2ccc(Cl)c(S(=O)(=O)N3CCCCCC3)c2)CC1	ELG1 repair inh inconclusive (no result: VP16 counter, RORg inh)
Cn1cnc([N+](=O)[O-])c1NC(C)(C)C	none
COc1ccc(C(=O)Nc2cccc3c2CCCC3)cc1	DT40 TDP1 no CPT 5.8µM, TDP1 cell CPT 10µM
CCSC1=NC2(CCN(C(=O)NC3CCCCC3)CC2)N=C1c1ccc(C)c(C)c1	none (no result: VP16 counter, IL1B secr inh, ELG1 repair inh, RORg inh)
CCOC(=O)c1sc(NC(=O)c2cc(CC)on2)c(C(=O)OCC)c1C	TDP1 cell CPT inconclusive (no result: VP16 counter, IL1B secr inh, ELG1 repair inh, RORg inh)
CCCCCCCCCCCCCCCCn1cc[n+](Cc2ccccc2)c1C	VP16 counter 7.1µM, RORg inh inconclusive (no result: DT40 TDP1 no CPT, TDP1 cell CPT, IL1B secr inh, ELG1 repair inh)
CCOP1(=O)C=C(Sc2ccc([N+](=O)[O-])cc2[N+](=O)[O-])C(C)(C)O1 (stereo unspecified)	none (no result: VP16 counter, ELG1 repair inh, RORg inh)
COc1ccccc1-c1cc(-c2ccc(O)cc2)nc(N)c1C#N	DT40 TDP1 no CPT inconclusive, TDP1 cell CPT inconclusive, ELG1 repair inh inconclusive
COc1cc(C2CC(=O)N3CN(c4ccccc4C)CSC3=C2C#N)cc(OC)c1OC (stereo unspecified)	none (no result: DT40 TDP1 no CPT, TDP1 cell CPT, IL1B secr inh)

Source: PubChem BioAssay (National Center for Advancing Translational Sciences (NCATS))
